From PubChem
ssDAF-12 act – activates DAF-12 receptor from parasite S. stercoralis; activation, % at 6.8 µM; 370,000 tested, 1% active; HEK293 ssDAF-12/GRIP1 lit1-tk-luc reporter, luminescence; % of 3 µM dafachronic acid response; AID 652126;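 active means activation above the mean over all tested compounds plus 3 SD, cut at about 0.9% in these data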;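 further: 0% = DMSO-only wells and 100% = 3 µM delta7-dafachronic acid wells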
hgDAF12 agonist – hgDAF-12 agonism, primary luciferase screen; HEK293 GAL4-hgDAF12 UAS-luciferase reporter, agonist luminescence; normalized to butyrate control; activation, % at 6.8 µM; 370,000 tested, 1.8% active; AID 687014;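 active means activation above a cutoff set at the mean of all screened compounds plus 3 SD, cut at about 10% in these data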;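 further: 0% = DMSO wells and 100% = sodium butyrate wells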
DAX1 StAR inh – blocks DAX1 repression of SF-1 activated StAR promoter; HEK293T StAR-luciferase reporter, SF-1/DAX-1 repression relief; inhibition, % at 6.8 µM; 370,000 tested, 1.1% active; AID 652010;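 active means inhibition above the mean over all tested compounds plus 3 SD, cut at about 3.6% in these data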;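 further: 0% = DAX-1 cells with DMSO and 100% = cells lacking DAX-1 with DMSO; higher inhibition means more luminescence from relief of DAX-1 repression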
hcDAF12 agonist – activates DAF-12 receptor from parasite H. contortus; HEK293 hcDAF-12 lit1-tk-luc reporter, luminescence; 0% DMSO, 100% Δ7-dafachronic acid; activation, % at 6.8 µM; 370,000 tested, 1.4% active; AID 652067;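 active means activation above the mean of all tested compounds plus 3 SD, cut at about 5.5% in these data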;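 further: 100% = response to 3 µM Δ7-dafachronic acid high control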
SMARCA2 act – activators of SMARCA2 function. MG213 cells, MMTV-luciferase reporter, dexamethasone, overnight. activation, % at 9.1 µM. 370,000 tested, 1% active. AID 652017; in the data active means activation above about 7.8%;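 further: 0% = vehicle wells and 100% = reference activator wells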
An asterisk follows results filed as active; · = no result given. In the library only some 4.2% were active in any assay of this set; here they are far more common.

SMILES	ssDAF-12 act	hgDAF12 agonist	DAX1 StAR inh	hcDAF12 agonist	SMARCA2 act
CCCc1nc2c3ccccc3ccn2c1Cc1ccc(OC)cc1C	1.0*	1.3	0.5	2.6	1.3
O=C(CSc1nccc(-c2cccs2)n1)Nc1cccc(Cl)c1Cl	1.1*	1.4	0.1	1.9	-2.6
O=C(Nc1ccccc1Cl)C1CC(=O)N(c2ccccc2)C1 (stereo not drawn)	1.3*	3.0	-0.3	-0.8	-2.8
CCc1nnc(N/N=C/c2ccc(O)c(OC)c2)n1N	-0.7	-8.7	-1.0	-1.0	1.1
O=C(Nc1ccc(CN2CCOCC2)cc1)c1ccc(Cl)cc1Cl	-1.6	-2.2	-0.9	-3.5	-3.9
O=C(Nc1cccc([N+](=O)[O-])c1)C(=O)N1CCCCC1	-0.6	13.1*	1.7	2.6	5.2
Cc1cccc(-c2cnn(-c3ccccc3)c2N)c1	-0.8	6.0	0.7	3.5	1.3
O=C(C(=O)N1CCN(C(=O)c2cc(C(F)(F)F)cc(C(F)(F)F)c2)CC1)c1cccc(C(F)(F)F)c1	-1.5	0.4	-0.3	-0.6	-1.7
CC(C)N(C(N)=NC(=O)OCc1ccccc1)C(C)C	-1.5	-0.9	0.0	0.1	-3.0
CCOC(=O)c1ccc(N=c2scc(C)n2CC)cc1	-1.0	6.4	2.0	0.8	7.8*
COc1ccc(OC)c(NC(=O)c2cc3ccccc3o2)c1	0.1	2.8	1.1	4.6	-0.2
Cc1ccc(SC[C@H](CC(C)C)N2CCN(C)CCC2=O)cc1	-0.1	6.4	1.2	3.4	6.9
O=c1cc(Cl)[nH]c(=O)n1CCNc1ncc(C(F)(F)F)cc1Cl	-0.8	11.1*	1.3	4.8	0.7
O=C1CSC(c2cccs2)N1c1nncs1 (stereo not drawn)	-0.6	-3.7	0.5	-1.9	0.2
CC(=O)n1cc(/C=N/NC(N)=S)c2ccccc21	-1.6	-2.0	-0.3	0.1	2.6
Cc1ccsc1/C=N\NC(=O)c1cc(C(C)(C)C)[nH]n1	-0.7	10.8*	2.5	2.4	5.0
CCc1ccc(OCC(=O)NNC(=O)CNC(=O)c2ccc(Br)o2)cc1	-0.6	2.2	-1.7	-1.6	0.0
CCOc1ccc(N(CC(=O)Nc2c(C)n(C)n(-c3ccccc3)c2=O)S(=O)(=O)c2cc(OC)ccc2OC)cc1	-1.3	2.2	-0.3	-0.9	-5.6
Cc1ccc(C2=NNC(=Nc3ccc(F)cc3)SC2)cc1	-0.6	10.9*	0.4	5.7*	0.2
CC(C)C(=O)NC(=S)Nc1sc2c(c1C(N)=O)CCCC2	-0.4	11.1*	1.0	0.5	6.1
O=C(O)c1ccc(S(=O)(=O)NN=Cc2c[nH]c3ccccc23)cc1	-0.1	1.5	-1.2	2.5	-7.6
Cc1ccc(OCc2cc(C(=O)N3CCCCCCC3)no2)cc1C	-0.1	2.5	1.3	2.3	5.5
Cc1ccc(Cl)cc1N1CCN(C(=O)Cc2c(C(=O)O)[nH]c3ccc(Cl)cc23)CC1	-0.4	-2.3	0.5	1.3	-0.7
Cc1ccsc1/C=N/NC(=O)CO	-1.1	-3.4	-0.8	-2.8	4.1
Cc1ccccc1NC(=O)CSc1nnc(-c2cc(-c3ccccc3)n[nH]2)n1N	-1.8	4.1	-3.3	0.0	0.5
SMILES	ssDAF-12 act	hgDAF12 agonist	DAX1 StAR inh	hcDAF12 agonist	SMARCA2 act
Cc1ccc(-c2nc3c(Cl)cc(Cl)cc3c(=O)n2O)cc1	0.3	0.3	-0.1	6.0*	-1.6
O=C(O)c1cccnc1Oc1ccccc1	-1.0	1.1	-0.3	1.3	-1.3
CCN(CC)S(=O)(=O)c1ccc(Nc2ccc(-c3ccc4c(c3)OCCO4)nn2)cc1	-1.5	1.2	0.3	0.2	8.6*
O=C(Nc1sc2c(c1CN1CCOCC1)CCC2)c1ccc(F)cc1	-1.4	3.4	0.5	5.9*	0.4
CSc1ccccc1C(=O)Nc1nc2ccccc2c(=O)[nH]1	-1.0	4.2	0.1	-0.2	7.1
COC(=O)N/N=C/c1ccccc1Cl	-1.6	4.0	-0.1	-0.4	0.5
Nc1nc2c(-c3ccc([N+](=O)[O-])cc3)nnn2c2ccccc12	0.8	7.9	1.9	1.4	-2.8
Cc1ccc(OCCn2c(CCNC(=O)c3ccc(F)cc3F)nc3ccccc32)cc1	-0.9	-1.4	·	-0.6	·
CC(C)N1Cc2nnn(Cc3ccccc3)c2-c2cc(F)ccc2S1(=O)=O	-1.5	-5.3	-1.2	-3.5	-3.5
O=C(Nc1cc([N+](=O)[O-])c2[nH]c(=O)c3ccccc3c2c1)C(F)(F)F	-0.3	-2.8	3.9*	1.8	-4.2
COc1ccc2sc(-c3ccccc3OC)c(-c3ccc(SC)cc3)c2c1	-1.2	1.0	3.8*	-0.1	-3.8
O=C(Cn1cnc2ccccc2c1=O)c1ccc2c(c1)OCCO2	-0.4	11.4*	2.4	3.2	7.6
O=C(Nc1ccc(Cl)cn1)Nc1ccc(Cl)cn1	-1.7	1.1	-0.6	-0.3	-1.3
Nn1c(SCc2cccc3ccccc23)nnc1-c1n[nH]c2c1CCC2	-1.5	-3.3	-1.2	-4.0	0.6
O=C1/C(=C/c2ccc(O)c(O)c2)Oc2cc(O)ccc21	-1.1	7.2	2.8	1.0	4.7
Cc1ccsc1C(=O)NCCc1nnc2ccccn12	-0.2	5.8	0.2	3.2	7.8*
COc1ccc(C)cc1N(C(=O)c1cccc(F)c1)c1nc2ccccc2s1	0.0	1.4	0.2	6.5*	0.0
CCOC(=O)c1cc(-c2csc(Nc3ccccc3Cl)n2)on1	1.5*	0.5	0.6	3.2	0.9
COC1=C[C@H](C(=O)N[C@H]2CCCC[C@@H]2NC(C)=O)[C@H](C)[C@@H](c2ccccc2)CC1=O	-1.9	0.9	0.3	-2.8	-4.1
COCCNC(=O)c1ccc2c3n(nc2c1)-c1ccccc1CO3	0.1	11.8*	2.2	6.4*	6.7
O=C(Nc1nc2c(Cl)ccc(Cl)c2s1)c1ccco1	0.0	0.6	0.5	5.6*	-0.8
NC(N)=N/N=C/c1ccc(OCc2ccccc2)cc1	-1.4	7.9	-1.4	-2.5	-2.8
COc1ccc(C(=O)NNC2CC(=O)N(Cc3ccccc3)C2=O)cc1OC (stereo not drawn)	-2.1	0.9	-0.2	-0.6	7.9*
CCOC(=O)C1CCN(C(=O)C(C)(C)NC(=O)Nc2ccc(OC)c(Cl)c2)CC1	-0.8	-1.6	·	-0.1	·
COc1cccc(/C=C2\CCC(C3CCCC3)C2=O)c1OC (stereo not drawn)	-0.6	12.5*	2.1	3.6	4.7
CCN(CC)c1ccc(C=NN2CCCCCC2)cc1	-1.1	-3.5	-1.9	-2.5	-3.1
